# From ChEMBL document CHEMBL4513216, “Probing the Open Global Health Chemical Diversity Library for Multistage-Active Starting Points for Next-Generation Antimalarials” (ACS Infect Dis, 2020)
# Out of some 69,000 compounds screened, about 8,600 (12%) showed an effect of 50% or more. What follows is part of a selection rich in strong results, with near analogues and random picks from the rest.
# System: Plasmodium berghei
# Assay: Screen against P. berghei liver stage (PbLuc), transformed with Luciferase, at 10uM
# Type: functional, HepG2
# Details: tested at 10 uM
row,SMILES,INHIBITION [%]
1,CCN(CC)C(=O)NCCc1ccn(-c2ccccc2)n1,7.67
2,O=C(NC1CCC1)C1=NOC2(CCN(Cc3ccco3)C2)C1 (stereo not given),64.9
3,CC(C)(CO)Nc1cc(-c2ccncc2)ncn1,44.1
4,CN(CC(C)(C)C)c1ccc(C(=O)NCCCc2ccccn2)cn1,-20.6
5,CCCNC(=O)c1ccc2c(c1)C(=O)N(CC(C)C)C2=O,31.8
6,O=C(c1ccccc1)N1CCC[C@]2(C[C@@H](Oc3ncccc3F)CO2)C1,5.96
7,CNc1snc(C)c1C(=O)N1CCCC(n2nc(C)nc2C)C1 (stereo not given),19.4
8,O=C(NCCCn1cccn1)NCC(c1ccco1)N1CCCC1 (stereo not given),-49.5
9,Cc1cnc(NCC(C)(C)N2CCN(C)CC2)nc1,47.2
10,CC(C)(CO)CCCNC(=O)NC1(c2ccccc2F)CC1,9.16
11,O=C(NCc1cccnc1)c1cn(CCc2ccccc2)nn1,12.9
12,Cc1ccc(C(=O)N2CCC(n3cc(CO)nn3)CC2)cn1,55.9
13,COCCCNS(=O)(=O)c1ccc(N2CCCCS2(=O)=O)cc1,73.4
14,Cc1[nH]ccc1C(=O)NC1CCC(N2C(=O)CCC2=O)CC1 (stereo not given),-86.5
15,CCc1nc(C)c(C(=O)N2CCCC(c3noc(C)n3)C2)s1 (stereo not given),45.4
16,Cc1[nH]nc2ncc(C(=O)N3CCN(CC(C)O)CC3)cc12 (stereo not given),-0.96
17,CC(C)c1nc(C2CCCN2Cc2ccno2)no1 (stereo not given),17
18,COCCN1CCC(Nc2c(F)cc(C#N)cc2F)CC1,-3.58
19,COc1ccccc1C1(CNc2snc(Cl)c2C#N)CCCC1,80.2
20,COCC(=O)N1CC[C@@H](O)[C@@H]1Cc1ccccc1,37.5
21,CN(CCc1nc2cc(Cl)ccc2[nH]1)C(=O)c1ncn[nH]1,16.5
22,COCCCN1CC2(CCCN(c3ncc(Cl)cc3F)C2)CCC1=O (stereo not given),37.7
23,CCn1nnc2c1C(COCC(=O)N(C)C)CN(Cc1ccoc1)C2 (stereo not given),53.4
24,O=C(COCC1CC1)Nc1ncccc1I,-2.98

row,SMILES,INHIBITION [%]
1,O=C(C1CCCCC1)N1CCCC2(CCN(c3cnccn3)CC2)C1,-2.35
2,CCOC(=O)Cn1cccc(S(=O)(=O)N2CCCC2)c1=O,-2.92
3,Cc1cc(OCCC(=O)Nc2cccc(F)c2)nnc1C,-9.93
4,Cc1ccc(NC(=O)C2CSCN2C(=O)c2ccncc2)c(C)c1 (stereo not given),16.1
5,CCCOc1c(Cl)cc(C(=O)N2CCOC23CCN(C)CC3)cc1Cl,55.4
6,CC(C)CN1CCC(NC(=O)c2ccc(F)cc2I)CC1,50.1
7,O=C(NCc1ccnc(OCC2CC2)c1)C1Cc2ccccc2O1 (stereo not given),-39.6
8,CC(=O)N1CCC(c2cnc(NC3CCOCC3)cn2)CC1,-20.6
9,Cc1cc(C)c2ncc(C#N)c(N3CCS(=O)(=O)CC3)c2c1,36.3
10,CNc1cnc(CC2COCCN(Cc3cccc(C)n3)C2)cn1 (stereo not given),3.48
11,O=C(c1ccoc1)N1CCCn2cnc(COCC3CC3)c2C1,39.2
12,Cn1c(=O)c2c(n3ncnc13)NC(=O)CC2c1cccc(F)c1 (stereo not given),41.6
13,CCc1ccc(C(=O)N2CCN(CC(O)c3ccccc3)CC2)o1 (stereo not given),37.9
14,COc1cc(C(C)=O)ccc1OCC(=O)N(C)Cc1cnn(C)c1,40.9
15,Cc1nc(CC(=O)N2CCc3nc(-c4cnccn4)nc(O)c3C2)cs1,59.3
16,CCc1nc(C)cc(N2CCCC(C(=O)c3ccc(OC)cc3C)C2)n1 (stereo not given),83.9
17,Cc1ncc2c(n1)CN(CC(=O)Nc1ccc(Cl)cn1)CC2,46.2
18,CC(C)NC(=O)N1CCCn2cnc(CN3CCCC3=O)c2C1,-12.2
19,CCN1CCC(CNC(=O)C2(c3cccc(C)c3)CCCCC2)CC1,-3.2
20,c1cnc(N2CC3(CCN(Cc4cccnc4)C3)C2)nc1,13.7
21,CCOc1ncccc1NC(=O)NC1CCCN(c2ncccn2)C1 (stereo not given),30.8
22,O=C1C(n2nnc(-c3ccsc3)n2)CCN1CC(F)(F)F (stereo not given),-35.9
23,CCc1noc(-c2cccc(C(=O)O)c2)n1,-30
24,CC(C)CC(=O)N1CCCC1c1cc(CO)[nH]n1 (stereo not given),-0.7

row,SMILES,INHIBITION [%]
1,CC(NC(=O)CCOc1cccc(F)c1)c1nnc2n1CCC2 (stereo not given),33.7
2,COc1ccccc1C(=O)NCCC(=O)Nc1c(C)nn(C)c1C,51.8
3,Cc1cc(C(=O)N(C)Cc2cccs2)nc(N2CCCC2)n1,-33.7
4,COc1ccccc1CNC(C)c1ccc2[nH]c(=O)[nH]c2c1 (stereo not given),7.12
5,CCN(Cc1ccc2cccc(O)c2n1)CC1CCCO1 (stereo not given),-13.5
6,Cc1nc(C2CCCN(C(=O)c3cc(Cl)c[nH]3)C2)sc1C (stereo not given),40.9
7,COc1cccc(S(=O)(=O)CCN2CCCCC2)c1,-11.1
8,Cn1c(CCCNC(=O)Nc2cn[nH]c2)nc2ccccc21,-7.66
9,O=C(NCCC1=CCCCC1)Nc1cc(C(F)(F)F)c[nH]c1=O,7.27
10,c1cncc(OC2CCN(CCn3cc4ccccc4n3)CC2)c1,50.8
11,COCCCN(Cc1cnc(-c2cccs2)nc1)C1CCN(C)CC1,13
12,Cc1nn(C)cc1Cn1c(=O)c(C)nc2ccccc21,-11.4
13,c1ccc(-c2cnc3n2CCNC32CCNCC2)cc1,-30.1
14,CC(C(=O)NCc1ccnc(N2CCCCCC2)c1)n1cccn1 (stereo not given),-39.6
15,CCCn1c(C)c(CC(=O)N(C)CC(=O)OC)c2c1CC(C)(C)CC2=O,4.25
16,CN(C)c1ncnc2c1CCN(CC1CCOCC1)CC2,64.9
17,CCN1CCCN(C(=O)c2cnc(OC(C)C)c(Cl)c2)CC1,60.1
18,CS(=O)(=O)N1CCOCC2(CN(Cc3ccco3)CCO2)C1 (stereo not given),3.47
19,Cc1cc(NC(=O)COC(=O)c2ccc(F)cc2Br)n(C)n1,34.1
20,Cc1cc(N2CCCC2c2cc(Nc3cnccn3)nc(C)n2)ncn1 (stereo not given),-50.2
21,Cc1cnc(N2CCN(C(C)C(N)=O)CC2)nc1 (stereo not given),19
22,O=C(NC1CCCC1)N1CCCCC1c1nc(C2CC2)no1 (stereo not given),38.6
